According to PubChem BioAssay AID2069 (Sanford-Burnham Center for Chemical Genomics, 2009):
The campaign covered roughly 1,200 compounds. About 210 (18%) were called active. A selection follows. Unmarked numbers belong to inactive results. Rule as the data show it: active = inhibition above about 30%; inactive = the rest.

Experiment: fluorescence readout artefact check – biochemical, HTRF, uHTS, artefact control for SUMOylation inhibitor project, confirmation (AID 2069)
Conditions: HTRF interference counterscreen, at 35 µM, hits give high values

SMILES | inhibition
O=C1C2C3C=CC(C4CC34)C2C(=O)N1CCc1ccccc1 (stereo not given) | 8.65%
COc1ccc(-n2c(N)c(C(=O)NCC3CCCO3)c3nc4ccccc4nc32)c(OC)c1 (stereo not given) | 24.9%
O=C1NC(=Nc2ccc3ccccc3c2)S/C1=C/c1ccco1 | 9.5%
CN(C)S(=O)(=O)c1cc(NC(=O)CNCc2ccccc2)ccc1Cl | -6%
COc1cc([N+](=O)[O-])cc(/C=N/NC(=O)CC#N)c1O | 21.6%
O=C(N/N=C/c1ccc(-c2ccc(S(=O)(=O)Nc3ncccn3)cc2)o1)c1cc2ccccc2cc1O | 28.5%
Nc1c(N2CCOCC2)cc(Cl)c2nonc12 | 3%
COc1ccc(CNC(=O)c2c(C)oc3c2C(=O)c2ccccc2C3=O)cc1 | 5.35%
C=CCn1c(NC(=O)c2ccccc2Cl)c(C#N)c2nc3ccccc3nc21 | 28.9%
CCCCCCC(C)OC(=O)c1ccccc1C(=O)O (stereo not given) | 3.05%
CN(C)/C=N/c1nc2nccc(-c3cccc(Cl)c3)n2n1 | 57.1% (active)
C=CCn1c(N)c(C(=O)OC(C)(C)C)c2nc3ccccc3nc21 | 32.7% (active)
Cn1c(=O)c(Nc2ccc(O)cc2)c2c3c(cccc31)C(=O)c1ccccc1-2 | -3.25%
COc1cc2c(cc1OC)-c1cc3ccc4c(c3c[n+]1CC2)OCO4 | 24.4%
COc1ccccc1NC(=O)Nc1ccnn1Cc1cccs1 | 63.1% (active)
Cc1cccc(NC(=O)/C(C#N)=C/c2cn(CC(=O)NCc3ccco3)c3ccccc23)c1C | 13.7%
COc1ccc(-c2nc3ccncc3[nH]2)cc1OC | 46.5% (active)
O=c1oc(-c2cccs2)nc2sc3c(c12)CCC3 | 40.5% (active)
Brc1ccc(C2Nc3cccc4cccc(c34)N2)o1 | -8.65%
CC1=NN(c2ccccc2)C(=O)/C1=C\c1cn(CCC#N)nc1-c1ccc(Cl)cc1 | -15.8%
Cn1c(-c2ccc(C=O)s2)nc2ccccc21 | 49.1% (active)
COc1ccc(-c2cc(C(F)(F)F)n3ncc(C(=O)NCc4ccco4)c3n2)cc1 | 44.1% (active)
O=C(Nc1nc(-c2ccccc2)cs1)c1ccccc1NS(=O)(=O)c1ccc(F)cc1 | 9.2%

SMILES | inhibition
CC(=O)c1sc2nc(-c3ccco3)ccc2c1N | 48.3% (active)
O=C(N/N=C/c1ccc([N+](=O)[O-])o1)c1cc(-c2ccc(-c3ccccc3)cc2)nc2ccccc12 | 4.6%
Cc1cccc(C)c1OCC(=O)N=Nc1c(O)[nH]c2ccc(Br)cc12 | -1.15%
Cc1cc(/C=C2\C(=O)NN(c3ccccc3)C2=O)c(C)n1-c1ccccc1O | -1.5%
COc1ccc(Cn2c(C)c(C)c(C#N)c2NC(=O)Nc2ccc(F)cc2)cc1 | 1.75%
O=C(COc1ccc2oc(-c3ccco3)cc(=O)c2c1)N1CCCCC1 | 39.8% (active)
COc1cccc2c(SCC(=O)N/N=C/c3ccc(O)cc3O)cc(C)nc12 | 15.7%
Oc1ccccc1N=Cc1c(O)ccc2ccccc12 | -5.9%
Cn1nccc1NC(=O)Nc1cccc(Cl)c1 | 42.6% (active)
COc1cc(/C=C2\C(=O)N(c3ccccc3)N=C2C)ccc1Oc1ccc([N+](=O)[O-])cc1[N+](=O)[O-] | 1.25%
N#Cc1c(N(CCO)CCO)nc(N)c2c(N)nc3c(c12)CC(=O)N3Cc1cccs1 | 25.1%
CC(C)CNC1=CC(=O)CC(c2ccco2)C1 (stereo not given) | -0.9%
Cc1oc2c(c(C)cc3oc(=O)c(CC(=O)NCC(=O)NCC(=O)O)c(C)c32)c1C | 52.3% (active)
COc1ccc(C2C(C(C)=O)=C(O)C(=O)N2C)c(OC)c1 (stereo not given) | -3.35%
O=C(NNc1cc(N2CCCC2)nc(N2CCCC2)n1)c1ccc([N+](=O)[O-])cc1 | -2.1%
CC1=NN(c2ccccc2)C(=O)/C1=C/c1cccs1 | -3.6%
O=C(Nc1ccccc1O)c1cc(S(=O)(=O)N2CCOCC2)c(Cl)cc1Cl | 10.6%
Nc1ccc(Br)c2cccnc12 | 11.4%
CC(C)(C)c1cnnn1-c1cccc([N+](=O)[O-])c1 | 6.3%
O=C1CC(c2ccco2)CC(O)=C1C=Nc1cc(Cl)ccc1O (stereo not given) | -2.5%
O=C(O)CN1C(=O)/C(=C\c2cc([N+](=O)[O-])ccc2OCc2ccccc2Cl)SC1=S | 8.45%
O=C(Nc1ccccc1)Nc1ccno1 | 47.1% (active)
